Among the data in PubChem BioAssay AID382 (SGCOxCompounds, 2006) are Tm shift values, retold here.

Several values for one entry are separate records, joined by “and”; a condition that tells them apart may be missing. Equal entries are not always repeated. Activity calls are given as the source filed them. How the calls were made is not given here.

In the first experiment the target is Dual specificity protein kinase CLK1 (Homo sapiens) (UniProt P49759). Nature of the experiment: ligand-induced CLK1 melting temperature shift – biophysical, recombinant human kinase, DSF (AID 382). The following applies: Recombinant CLK1, thermal shift (DSF), at 10 µM, protein 2 µM, buffer 10 mM HEPES, NaCl 150 mM, stronger effect = higher value.
Dual specificity protein kinase CLK1 (Homo sapiens), sequence (P49759 whole entry, looked up): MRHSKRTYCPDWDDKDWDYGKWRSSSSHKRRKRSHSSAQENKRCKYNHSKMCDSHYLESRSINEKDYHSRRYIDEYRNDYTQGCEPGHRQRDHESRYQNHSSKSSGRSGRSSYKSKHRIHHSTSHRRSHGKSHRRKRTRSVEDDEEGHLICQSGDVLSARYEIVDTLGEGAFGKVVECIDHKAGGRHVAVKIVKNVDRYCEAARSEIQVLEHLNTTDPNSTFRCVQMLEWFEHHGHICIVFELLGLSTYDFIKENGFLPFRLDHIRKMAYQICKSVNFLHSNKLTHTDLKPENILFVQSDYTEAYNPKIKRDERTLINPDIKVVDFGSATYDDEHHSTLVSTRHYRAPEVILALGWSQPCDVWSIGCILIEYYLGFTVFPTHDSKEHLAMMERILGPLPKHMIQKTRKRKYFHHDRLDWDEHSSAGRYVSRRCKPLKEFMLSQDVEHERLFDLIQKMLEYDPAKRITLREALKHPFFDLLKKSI
Regarding `CC1N=C2SC=CN2C(=O)C1CCN1CCC(=C(c2ccccc2)c2ccc(F)cc2)CC1` (stereo not given), the Tm shift is 6.74 Celsius (active). With `O=Nc1c(-c2c(O)[nH]c3ccccc23)[nH]c2ccccc12`, the Tm shift is 3.59 Celsius (active). Still for that read-out and setting: the figure for `CC(C)n1cnc2c(Nc3cccc(Cl)c3)nc(NCCO)nc21` is 5.26 Celsius (active); for `Cc1cc(O)c2c(c1)C(=O)c1cc(O)cc(O)c1C2=O` it is 3.11 Celsius (active); for `O=c1c(O)c(-c2ccc(O)c(O)c2)oc2cc(O)cc(O)c12` it is 8.34 Celsius (active) and 6.74 Celsius (active). On the same count and under the same terms, with `O=C1c2ccccc2-c2n[nH]c3cccc1c23` the figure was 4.9 Celsius (active); with `COc1cc(/C=C/C(=O)CC(=O)/C=C/c2ccc(O)c(OC)c2)ccc1O`, 9.16 Celsius (active). Still for that read-out and setting: with `COC(=O)c1cnc2oc3ccc(O)cc3c2c1-c1ccccc1` the figure was 6.11 Celsius (active); with `CN(C)CCCn1cc(C2=C(c3c[nH]c4ccccc34)C(=O)NC2=O)c2ccccc21`, 6.98 Celsius (active); with `O=c1cc(-c2ccccc2)oc2cc(O)cc(O)c12`, 5.03 Celsius (active). For `O=c1cc(-c2ccccc2)oc2cc(O)c(O)c(O)c12`, the Tm shift was 4.05 Celsius (active). Still for that read-out and setting: with `O=c1c(-c2ccc(O)cc2)coc2cc(O)cc(O)c12` the figure was 3.77 Celsius (active).

Regarding `Brc1c(Br)c(Br)c2n[nH]nc2c1Br`, the Tm shift is 3.97 Celsius (active).

Staying with this experiment, now noted: Recombinant CLK1, thermal shift (DSF), at 10 µM, protein 2 µM, buffer 10 mM HEPES, NaCl 150 mM, with 50 mM Arg/Glu, stronger effect = higher value.
Regarding `Clc1cccc(-c2cnc3ccc(NC4CCOCC4)nn23)c1`, the Tm shift was 6.06 Celsius (active).

In the case of `Clc1cccc(Nc2ccn3ncc(-c4ccc5c(c4)OCO5)c3n2)c1`, the Tm shift was 6.85 Celsius (active).

As for `CCC(CO)Nc1ccc2ncc(-c3ccc(O)cc3)n2n1` (stereo not given), the Tm shift was 7.54 Celsius (active). Same read-out and setting: with `CC(=O)c1cccc(-c2cnc3ccc(NCC4CC4)nn23)c1` the figure was 5.75 Celsius (active).

The same experiment, now with this note: Recombinant CLK1, thermal shift (DSF), at 10 µM, protein 2 µM, buffer 10 mM HEPES, stronger effect = higher value.
For `CCOC(=O)c1c(C)[nH]c(/C=C2\C(=O)Nc3ccccc32)c1C`, the Tm shift is 8.66 Celsius (active). Still for that read-out and setting: with `Nc1ncnc2c1c(I)cn2[C@@H]1O[C@H](CO)C(O)C1O` (stereo not given in full) the figure was 4.43 Celsius (active); with `NC1=N/C(=C2/CCNC(=O)c3[nH]c(Br)cc32)C(=O)N1`, 4.9 Celsius (active).

Still in this experiment, the particulars now being: Recombinant CLK1, thermal shift (DSF), at 10 µM, protein 2 µM, buffer 10 mM HEPES, pH 7.5, NaCl 150 mM, with 50 µM L-Arg/L-Glu (1:1), stronger effect = higher value.
`NS(=O)(=O)c1ccc(Nc2nc(OCC3CCCCC3)c3[nH]cnc3n2)cc1`: the Tm shift is 3.9 Celsius (active). For the compound `CC(=O)Nc1cccc(-c2cnc3ccc(NC4CCOCC4)nn23)c1`, the Tm shift is 8.8 Celsius (active). Consider `Nc1cccc(-c2cnn3ccc(Nc4cccc(Cl)c4)nc23)c1`, for which the Tm shift was 3.6 Celsius (active). Same read-out and setting: with `CCC(CO)Nc1ccc2ncc(-c3ccc(CO)cc3)n2n1` (stereo not given) the figure was 5.3 Celsius (active). On the same count and under the same terms, with `O=C(c1ccc(Nc2nccc(-c3cc4ccccc4s3)n2)cc1)N1CCC(N2CCCC2)CC1` the figure was 6.1 Celsius (active). The same measure, in the same setting: the figure for `Nc1ccc(-c2cnn3ccc(Nc4cccc(Cl)c4)nc23)cc1` is 5.8 Celsius (active); for `CCC(CO)Nc1ccc2ncc(-c3ccc(OC)nc3)n2n1` (stereo not given) it is 4.5 Celsius (active); for `Clc1ccc(-c2cnc3ccc(NC4CCOCC4)nn23)cc1` it is 5.7 Celsius (active). For the compound `O=C1NCc2c1c1c3ccccc3[nH]c1c1[nH]c3ccccc3c21`, the Tm shift was 3.1 Celsius (active). Same read-out and setting: the figure for `Fc1ccc(-c2cnc3ccc(NC4CCOCC4)nn23)cc1` is 5.3 Celsius (active); for `Cc1cc(Nc2nc(-c3ccccc3)nc3ccccc23)n[nH]1` it is 5.8 Celsius (active).

The experiment is the same for the next values; noted with them: Recombinant CLK1, thermal shift (DSF), at 10 µM, protein 2 µM, buffer 10 mM HEPES, pH 7.5, NaCl 150 mM, with 50 mM Arg/Glu, stronger effect = higher value.
With `Nc1ncnc2c1c(I)cn2[C@@H]1O[C@H](CO)C(O)C1O` (stereo not given in full), the Tm shift is 5.2 Celsius (active). Consider `CC(C)n1cnc2c(Nc3cccc(Cl)c3)nc(NCCO)nc21`, for which the Tm shift was 4.6 Celsius (active). Still for that read-out and setting: the figure for `NC1=N/C(=C2/CCNC(=O)c3[nH]c(Br)cc32)C(=O)N1` is 4.4 Celsius (active); for `CN(C)CCCn1cc(C2=C(c3c[nH]c4ccccc34)C(=O)NC2=O)c2ccccc21` it is 4.4 Celsius (active). As for `NC(=O)c1ccc(-c2nc(-c3ccc4c(c3)OCCO4)c(-c3ccccn3)[nH]2)cc1`, the Tm shift is 6.3 Celsius (active).

The same experiment, now with this note: Recombinant CLK1, thermal shift (DSF), measured here: replicate experiment 2, at 10 µM, run 2, protein 2 µM, buffer 10 mM HEPES, NaCl 150 mM, stronger effect = higher value.
Take `CC1N=C2SC=CN2C(=O)C1CCN1CCC(=C(c2ccccc2)c2ccc(F)cc2)CC1` (stereo not given): the Tm shift came to 3.6 Celsius. Same read-out and setting: with `O=c1c(O)c(-c2ccc(O)c(O)c2)oc2cc(O)cc(O)c12` the figure was 6 Celsius. On the same count and under the same terms, with `O=C1c2ccccc2-c2n[nH]c3cccc1c23` the figure was 3.2 Celsius; with `COC(=O)c1cnc2oc3ccc(O)cc3c2c1-c1ccccc1`, 3.9 Celsius.
